This is a sample that favours compounds with a hit; in the whole collection about 0.82% have one here.
Keap1 Nrf2 FP = Keap1-Nrf2 (human) interaction inhibition; Q14145; Keap1 Kelch-Nrf2 peptide fluorescence polarization, 1536-well; inhibition, % at 9.4 µM; 340,000 tested, 0.15% active; in the data active means inhibition above about 12%; inconclusive means no clear call, values can overlap the other calls; inactive means below about 7.3%;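 further: human Keap1 Kelch domain with fluorescein labeled Nrf2 9mer peptide probe; 0% = neutral control wells and 100% = peptide positive control; higher means more block of Keap1 binding to Nrf2 peptide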
Target sequence (Q14145 whole entry, looked up, the tested form may be a part): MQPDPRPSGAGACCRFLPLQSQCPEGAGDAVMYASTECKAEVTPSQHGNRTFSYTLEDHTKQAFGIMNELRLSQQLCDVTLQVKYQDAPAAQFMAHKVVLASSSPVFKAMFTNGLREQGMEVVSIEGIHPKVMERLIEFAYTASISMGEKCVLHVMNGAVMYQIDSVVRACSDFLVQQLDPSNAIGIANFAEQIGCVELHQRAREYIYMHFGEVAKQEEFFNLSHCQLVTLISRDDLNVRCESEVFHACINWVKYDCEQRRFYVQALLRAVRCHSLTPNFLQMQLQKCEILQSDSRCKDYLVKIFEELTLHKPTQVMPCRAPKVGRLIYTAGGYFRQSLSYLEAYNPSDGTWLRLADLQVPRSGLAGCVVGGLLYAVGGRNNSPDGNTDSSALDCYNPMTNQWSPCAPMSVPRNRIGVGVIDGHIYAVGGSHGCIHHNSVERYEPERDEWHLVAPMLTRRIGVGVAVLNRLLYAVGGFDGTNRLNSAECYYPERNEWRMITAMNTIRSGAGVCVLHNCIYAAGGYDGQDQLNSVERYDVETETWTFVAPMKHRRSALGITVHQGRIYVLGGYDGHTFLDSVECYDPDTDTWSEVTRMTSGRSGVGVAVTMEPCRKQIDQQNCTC
LANA DNA inh = inhibitors of KSHV LANA C-terminal domain DNA binding; 340,000 tested, 0.078% active; inhibition, % at 9 µM; MBP-C-LANA/FAM-LBS DNA binding, fluorescence polarization;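 active means highest replicate inhibition at or above 60% at 9 µM, even if other replicates fall short; inactive means all replicates below 60% inhibition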;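 further: 0% = neutral control wells and 100% = 4 µM acridine orange control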
E coli Lon inh = inhibits E. coli Lon protease; 360,000 tested, 0.42% active; purified E. coli Lon protease, fluorescence polarization; AID 602123; P0A9M0; inhibition, % at 7.94 µM; in the data active means inhibition above about 13%, passing the limit was not always enough;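 further: 0% = enzyme with probe and DMSO and 100% = no enzyme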
Cardiac RTF inh = cardiac RTF calcium desensitization; P19429+P45379; inhibition, % at 7.15 µM; IANBD-labeled cardiac RTF, Ca2+ fluorescence; 340,000 tested, 0.12% active;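 active means inhibition above the mean inhibition of all tested compounds plus 3 SD, cut at about 17% in these data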;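 further: assay run at fixed EC70 calcium of 1.6 mM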
cardiac RTF act = increases calcium sensitivity of human cardiac regulated thin filaments. IANBD-labeled TnC RTF fluorescence at EC20 calcium; 0% EC20 calcium, 100% full calcium. activation, % at 7.2 µM. 340,000 tested, 0.24% active;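 active means activation above the mean over all tested compounds plus 3 SD, cut at about 30% in these data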;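 further: rise in fluorescence read as greater calcium sensitivity of cardiac thin filaments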
eLon confirm = confirmation of E. coli Lon protease inhibitors | shares compounds with E coli Lon inh | purified E. coli Lon, fluorescence polarization | inhibition, % at 7.94 µM | 1,400 tested, 31% active; in the data active means inhibition above about 16%;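 further: 0% = enzyme with probe and DMSO and 100% = no enzyme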
Numbers without * were called inactive; ? = inconclusive; . = no result given; + = active, no number.

SMILES	Keap1 Nrf2 FP	LANA DNA inh	E coli Lon inh	Cardiac RTF inh	cardiac RTF act	eLon confirm
COc1ccc2oc(C(=O)OC(C)C(=O)NC3(C#N)CCCCC3)c(C)c2c1 (stereo not given)	-4.4	-0.1	-0.9	-7.4	-1.9	.
Cc1ccc(NC(=O)C2CCCN(C3=NS(=O)(=O)c4ccccc43)C2)c(O)c1 (stereo not given)	3.7	-0.1	-9.8	-1.3	3.8	.
CC(C)N(C(=S)Nc1cccc(S(=O)(=O)N(C)C)c1)c1ccccc1	-3.1	3.6	-0.1	2.0	-2.9	.
O=C(C/C=N\OCc1ccc([N+](=O)[O-])cc1)Nc1ccc(Br)cc1	-2.7	-0.1	17.3*	-3.1	-3.1	-1.8
COC/C=C/C1=CC2=CC(=O)C(C)(OC(=O)c3cnc4ccccc4n3)C(=O)C2=CN1CCOC (stereo not given)	-3.6	2.3	29.5*	4.1	9.8	8.0
NC(=O)c1ncn([C@@H]2O[C@H](CNC(=O)[C@H](N)CSCc3ccccc3)[C@@H](O)[C@H]2O)n1	0.3	0.0	24.4*	-5.5	-4.4	-0.2
CCc1c(C(C)S(=O)(=O)c2ccc(C)cc2)[nH]c(=O)n1-c1ccc(C)cc1 (stereo not given)	-12.4	0.6	62.9*	-8.1	-6.4	8.4
COc1ccc(-c2onc3ccc(Br)cc23)cc1	8.9	9.7	39.0*	-16.3	8.2	86.3*
O=C(Nc1ccn(CCCN2CCN(c3ccccn3)CC2)c(=O)n1)OCc1ccccc1	4.1	0.3	1.6	-5.8	-6.0	.
Cc1[nH]c(=O)[nH]c(=O)c1S(=O)(=O)N1CCN(c2ccccc2F)CC1	0.9	1.3	43.6*	-3.2	3.7	4.5
O=C(CCN1C(=O)C2C3C=CC(C3)C2C1=O)NC1CCCCC1 (stereo not given)	-0.6	-0.2	20.2*	2.0	1.6	5.8
CC(C)NC(=O)C1(C)CCCCN1Cc1ccc(OCc2ccccc2)cc1 (stereo not given)	.	.	0.9	.	.	.
CCc1cccc(CC)c1N1C(=O)C2=C(SCCCS2)C1=O	.	.	180.4*	.	.	159.6*
O=C(CC1C=CCC1)Nc1ccccc1 (stereo not given)	-2.8	0.2	50.0*	-8.2	-1.5	-1.4
O=C(CN1C(=O)NC2(CCCCC2)C1=O)Nc1ccc2[nH]c(=O)[nH]c2c1	-1.8	0.6	40.1*	0.3	-2.4	-7.8
CCOc1ccc(NC(=O)c2ccc(NS(=O)(=O)c3cccs3)cc2)cc1	-3.9	-0.1	-0.8	3.1	-1.6	.
CC(C)C(=O)NNS(=O)(=O)c1ccccc1[N+](=O)[O-]	-3.8	-0.6	14.9*	-22.0	1.5	3.3
CCC(C)(C)n1nnnc1C(C(C)C)N(Cc1ccco1)Cc1cc2cc3c(cc2[nH]c1=O)OCO3 (stereo not given)	-9.9	0.0	36.0*	-14.7	1.4	52.1*
CC1(C)CC(NCCN2CCN(C3=CC(=C(C#N)C#N)CC(C)(C)C3)CC2)=CC(=C(C#N)C#N)C1	-5.1	2.9	-4.3	-7.6	8.8	.
O=C(Oc1ccc2c(c1)O/C(=C\c1ccncc1)C2=O)c1ccccc1	-4.8	1.4	24.4*	-39.7	28.4	31.6*
Cc1ccc(CN2CCNC(=O)C2CC(=O)N(C)CCc2ccccc2)cc1 (stereo not given)	-2.2	-0.7	23.3*	-0.7	8.9	-7.9
Cn1c(Cn2nnc3ccccc32)nnc1SCC(=O)N1c2ccccc2Sc2ccccc21	-3.4	-0.2	-1.5	-6.8	0.5	.
C1=C(c2ccc(-c3ccccc3)cc2)Nc2ncnn2C1c1ccco1 (stereo not given)	5.5	26.6	+	-425.3	335.9*	70.3*
COc1ccc(C(NC(=O)CNC(C)=O)C(=O)Nc2ccc3c(c2)OCCO3)cc1 (stereo not given)	-4.5	2.7	13.7*	-3.8	0.4	-22.3
CCC(C)(C)NC(=O)C(c1ccc(OC)cc1)N(C(=O)CCC(=O)Nc1cc(C)on1)c1cc(OC)ccc1OC (stereo not given)	-3.2	1.2	0.2	-2.7	-4.6	.
SMILES	Keap1 Nrf2 FP	LANA DNA inh	E coli Lon inh	Cardiac RTF inh	cardiac RTF act	eLon confirm
NC(=O)C[n+]1cccc2ccccc21	?	19.0	57.5*	-27.6	14.3	40.5*
COc1ccc(-c2ccc(C(=O)N3CCOCC3)c3occc23)c(C)c1	.	.	22.8*	.	.	-0.5
O=C(CCC(=O)OCC(=O)c1ccc(C(F)(F)F)cc1)OCC(=O)c1ccc(C(F)(F)F)cc1	.	.	4.7	.	.	.
CN(C(=O)CSc1nnc(Cc2cccs2)n1C1CC1)C1CCS(=O)(=O)C1 (stereo not given)	-4.6	1.5	-3.1	-3.3	2.8	.
CN(C)CCNc1oc(COc2ccc(Cl)cc2)nc1C#N	-0.7	-0.7	-1.4	0.8	-8.8	.
COc1cc(NC(=O)COC(=O)Cn2cnc3c2c(=O)n(C)c(=O)n3C)cc(OC)c1	0.1	-0.6	-8.9	-4.8	-1.9	.
Cn1c2c(c(=O)n(C)c1=O)C(C(F)(F)F)(C(F)(F)F)N=C(c1ccccc1Cl)N2	-0.3	-0.3	0.7	-14.5	8.6	.
O=C1NC(=O)C2(N1)c1ccccc1-c1ccccc12	0.1	-0.9	-4.3	3.5	5.5	.
NC(=O)CN1CCN(CCN2C(=O)c3cccc4cccc(c34)C2=O)CC1	0.3	-3.4	8.5	0.2	-2.7	.
NNC(=O)c1ccc(COc2cccc3cccnc23)cc1	-4.7	0.8	13.2	-15.4	0.7	.
CC(=O)NNc1cc(N2CCOCC2)nc(N2CCOCC2)n1	-52.6	-3.2	-14.4	-4.4	8.5	.
N#CC12COC3(CCCCC3C1(C#N)C#N)OC2=N (stereo not given)	?	29.5	46.4*	-26.1	21.1	-24.2
COC1OC(c2ccccc2)=C(c2ccc(C(N)=O)cc2)c2ccc(F)cc21 (stereo not given)	.	.	-3.0	.	.	.
CCN(CC)c1ccc(C=Nc2cccnc2Cl)c(O)c1	3.3	6.7	16.2*	-8.7	-0.7	-1.3
CC1(C)CC(=O)C(C(=S)Nc2ccccc2)=C(NC2CC(C)(C)NC(C)(C)C2)C1	-3.8	-0.8	58.8*	0.0	4.2	-1.3
COc1ccc(C(=O)Nc2ccc(N3CCN(C(=O)c4ccccc4C)CC3)cc2)cc1	-2.1	-0.7	1.8	-3.2	-5.1	.
Cc1ccsc1C1C=C(c2cccc(Br)c2)Nc2ncnn21 (stereo not given)	6.8	19.9	59.7*	-58.5	46.4*	66.3*
O=C(CCS(=O)(=O)Cc1ccccc1)N1CCc2ccccc2C1	-2.1	0.1	-3.7	-0.5	-7.0	.
Cc1ccc(N2C(=O)c3cccc4c([N+](=O)[O-])ccc(c34)C2=O)c2cccnc12	1.2	1.1	9.1	-3.2	0.3	.
Cc1cc(Br)cn2c(Cc3ccsc3)c(-c3ccc(F)cc3)nc12	.	.	25.3*	.	.	3.1
Cc1occc1C(=O)NC(C)C1CCCO1 (stereo not given)	2.0	0.3	15.2*	-11.4	-4.0	-2.9
COC1=CC(=NCl)C=CC1=NCl	.	.	44.6*	.	.	39.3*
C(/C=C/c1ccccn1)=C\c1ccccc1	-1.1	4.4	36.2*	-4.1	-2.0	2.1
O=C(OC1CC2CC1[C@H]1CCCCN1C2=O)N1CCN(S(=O)(=O)c2ccccc2)CC1 (stereo not given in full)	.	.	4.1	.	.	.
CN(C)c1cc2c3ccccc3n(C)c2cc1N	-6.3	-2.7	41.2*	-2.5	3.2	51.8*

Compound activity: PubChem BioAssay, several laboratories
